# Source: PubChem
# PAFAH1B3 FP inh – blocks human PAF acetylhydrolase 1B catalytic subunit 3 | Q15102 | recombinant PAFAH1B3, FP-rhodamine probe, fluorescence polarization | inhibition, % at 3.39 µM | 340,000 compounds, 0.28% hits;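 active = inhibition above the screen-wide average of all tested compounds plus 3 SD, cut at about 25% in these data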;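 also: 0% = enzyme with DMSO only and 100% = wells lacking PAFAH1B3 protein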
# Target sequence (Q15102 whole entry, looked up): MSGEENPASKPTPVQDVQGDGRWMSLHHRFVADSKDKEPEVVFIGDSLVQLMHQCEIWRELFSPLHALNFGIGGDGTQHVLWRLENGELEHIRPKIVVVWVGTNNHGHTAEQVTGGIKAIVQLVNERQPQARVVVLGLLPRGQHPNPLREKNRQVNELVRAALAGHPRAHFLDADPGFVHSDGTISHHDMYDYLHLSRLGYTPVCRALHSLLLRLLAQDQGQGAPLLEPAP
# Fam108B inh – counter-screen for RBBP9 inhibitors: inhibitors of mouse Fam108B; inhibition, % at 9.51 µM; AID 1947; recombinant Fam108B, FP-Rh probe fluorescence polarization; 300,000 compounds, 0.33% hits;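 active = inhibition above the screen mean inhibition plus 3 SD, computed separately per campaign, cut at about 18% in these data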;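 also: inhibitors lower polarization as less probe binds the enzyme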
# PME-1 primary – blocks human protein phosphatase methylesterase 1; recombinant PME-1, FP-Rh probe fluorescence polarization; AID 2130; inhibition, % at 5.9 µM; 320,000 compounds, 0.53% hits; Q9Y570;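 active = inhibition above the campaign mean of all compounds plus 3 SD, cut at about 26% in these data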;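 also: competitive labeling of PME-1 active site by serine hydrolase directed probe; 0% = PME-1 with DMSO and 100% = wells lacking PME-1 enzyme; inhibitors block probe labeling so polarization falls and inhibition rises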
# Target sequence (Q9Y570 whole entry, looked up): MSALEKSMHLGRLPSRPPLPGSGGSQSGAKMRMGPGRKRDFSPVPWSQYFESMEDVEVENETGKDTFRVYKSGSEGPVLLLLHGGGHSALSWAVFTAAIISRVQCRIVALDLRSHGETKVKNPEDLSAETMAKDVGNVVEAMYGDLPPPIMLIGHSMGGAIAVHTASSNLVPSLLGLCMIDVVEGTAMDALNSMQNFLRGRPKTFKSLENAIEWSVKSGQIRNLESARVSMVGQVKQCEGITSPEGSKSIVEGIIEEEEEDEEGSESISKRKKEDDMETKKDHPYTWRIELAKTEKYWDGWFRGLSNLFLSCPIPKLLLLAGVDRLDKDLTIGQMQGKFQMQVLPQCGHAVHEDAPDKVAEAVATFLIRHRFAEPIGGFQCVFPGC
# PAFAH2 inh – PAFAH2 (human) inhibition; Q99487; 340,000 compounds, 0.99% hits; recombinant PAFAH2, FP-rhodamine activity probe, fluorescence polarization; AID 492956; inhibition, % at 3.39 µM;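 active = inhibition above the mean over all tested compounds plus 3 SD, cut at about 30% in these data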;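 also: inhibitors block probe labeling of enzyme so polarization drops; 0% = enzyme with DMSO and 100% = wells lacking PAFAH2 protein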
# PAFAH1B2 inh – inhibitors of human PAFAH1B2. P68402. recombinant PAFAH1B2, FP-rhodamine activity probe, fluorescence polarization. inhibition, % at 3.39 µM. 340,000 compounds, 1.2% hits. AID 492953;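 active = inhibition above the mean of all tested compounds plus 3 SD, cut at about 24% in these data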;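 also: 0% = enzyme with DMSO and 100% = wells lacking PAFAH1B2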
# pPAFAH inh – inhibitors of human plasma PAF acetylhydrolase (pPAFAH); Q13093; recombinant pPAFAH, FP-rhodamine probe fluorescence polarization; inhibition, % at 3.39 µM; 330,000 compounds, 1.5% hits; AID 463082;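 active = inhibition above the mean inhibition across the screen plus 3 SD, cut at about 25% in these data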;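 also: inhibitors block binding of the rhodamine activity-based probe so polarization drops; 0% = enzyme with DMSO and 100% = wells lacking pPAFAH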
# Starred values were filed as active, the others as inactive; · = not tested or not shown. A selection: hits, their analogues and other compounds. The true share with any hit is near 2.8%.
SMILES,PAFAH1B3 FP inh,Fam108B inh,PME-1 primary,PAFAH2 inh,PAFAH1B2 inh,pPAFAH inh
CCOc1ccc(OCCC(=O)OCC(=O)NNC(=O)c2ccccc2)cc1,0,-4,3,7,0,28*
Fc1ccccc1NC(=S)N1CCN(Cc2ccccc2)CC1,4,4,5,1,0,32*
CC1=NN(c2ccc(C)c(C)c2)C(=O)/C1=C\C=C\c1ccc([N+](=O)[O-])o1,2,-1,-1,5,-3,25*
O=C(O)c1[nH]c2ccccc2c1C(c1ccccc1)c1c(C(=O)O)[nH]c2ccccc12,10,6,-4,13,88*,2
CCc1nnc(NC(=O)CC23CC4CC(CC(Br)(C4)C2)C3)s1,10,-1,1,2,27*,9
CCCNC(=O)c1cccc(S(=O)(=O)N2CC3(C)CC2CC(C)(C)C3)c1 (stereo not drawn),0,-2,1,1,26*,-1
CC(OCC(O)CN(C)Cc1nc2ccccc2c(=O)[nH]1)c1ccc(Cl)cc1 (stereo not drawn),-3,3,6,1,28*,7
CCCC1CC(C(=O)Nc2ccccc2)C(=O)O1 (stereo not drawn),2,2,4,9,5,0
CN1CCN(C2=C(NS(=O)(=O)c3ccccc3)C(=O)c3ccccc3C2=O)CC1,7,2,-2,8,2,2
O=C(c1cc2ccccc2oc1=O)N(Cc1ccccc1F)C1CCS(=O)(=O)C1 (stereo not drawn),7,0,-4,-5,5,4
c1ccc(C2[C@H]3CN(CC4CCCCC4)[C@H](c4ccccc4)C34CC2(c2ccccc2)C4)cc1 (stereo partly drawn),5,-2,-7,-7,0,-1
Cc1nc(Nc2ccc(F)cc2)nc(Nc2ccc(F)cc2)c1[N+](=O)[O-],5,-16,-6,-6,-1,3
COc1cc(CNc2ncc(-c3ccc(Br)cc3)n2C)cc(OC)c1O,8,1,4,0,7,4
CN(c1ccc(OCC(=O)OCC(=O)Nc2ccccc2)cc1)S(=O)(=O)c1ccc(F)cc1,4,1,4,-8,2,7
COC1=C(Br)C(=O)c2ncccc2C1=O,58*,·,·,48*,17,·
CCOC(=O)c1ccc(NC(=O)Nc2ccc3c4c(cccc24)C(=O)N3CC)cc1,-7,-4,28*,-17,1,4
C=CCN1C(=O)C(CC(=O)Nc2ccccc2)N(Cc2ccccn2)C1=S (stereo not drawn),9,-1,-5,-6,2,1
Cc1ccc(CNC(=O)CCOc2ccc(C(C)(C)C)cc2)cc1,0,-1,5,-3,30*,9
COCCN=c1scc(-c2cc(OC)c(OC)c(OC)c2)n1/N=C/c1c(C)[nH]c2ccccc12,12,4,27*,-15,8,7
CC(C)NC(=O)N(C)C[C@H]1Oc2ccc(NC(=O)C3CC3)cc2C(=O)N([C@H](C)CO)C[C@@H]1C,-5,·,·,3,-8,-2
O=[N+]([O-])c1cccc(-c2csc(Nc3ccccc3)n2)c1,1,7,23,-1,-2,11
CC1(C)NC(=O)N(CCCCOc2ccc(Br)cc2Cl)C1=O,7,-2,6,-5,24*,3
O=C(O)c1ccccc1NS(=O)(=O)c1ccc(N/N=C/c2ccc(O)c(O)c2)c([N+](=O)[O-])c1,58*,·,·,72*,59*,·
CC(=O)Nc1ccc(S(=O)(=O)NCCSCc2ccc(Cl)cc2Cl)cc1,7,2,-13,-8,39*,16
CCN1CCN(CCNC(=O)c2ccc(/C=C3\Sc4ccccc4N(Cc4ccccc4F)C3=O)cc2)CC1,5,-5,-5,0,2,25*
SMILES,PAFAH1B3 FP inh,Fam108B inh,PME-1 primary,PAFAH2 inh,PAFAH1B2 inh,pPAFAH inh
CCNC(=S)NNC(=O)c1cc(-c2ccc(OC)cc2)nc2ccccc12,9,4,0,3,28*,16
Cc1ccc(NS(=O)(=O)c2ccc(C(=O)NCCCN3CCCC3=O)cc2)cc1C,1,1,2,6,1,31*
COc1ccc(Nc2nc(NN)nc(C)c2[N+](=O)[O-])cc1,11,9,29*,-1,15,9
Cc1ccc(OCC(=O)Nc2nnc(S(=O)(=O)N3CCC(C)CC3)s2)cc1,11,-2,-5,14,22,15
NC(=O)c1ccsc1NC(=O)C1CCN(S(=O)(=O)c2cccs2)CC1,8,2,10,1,0,-1
N/C(=N\OC(=O)C1CCCCC1)c1ccc(Br)cc1,14,-3,-4,3,6,-2
CC(C)(C)NC(=O)C1CCN(S(=O)(=O)c2ccc(Br)cc2)CC1,10,2,3,-2,29*,1
C=C(C)COc1ccc2c3c(c(=O)oc2c1OCC(=C)C)CCC3,0,-1,-4,67*,6,31*
Cn1c(N)c(C(=O)CSc2nnc(C3CC3)n2-c2ccccc2)c(=O)[nH]c1=O,6,·,·,-4,-2,1
CCOc1ccc(S(=O)(=O)N2CCN(C(=O)c3ccc(Cl)c(S(=O)(=O)N4CCOCC4)c3)CC2)cc1,1,·,·,2,1,·
CCOc1ccc(S(=O)(=O)Nc2ccc(C(=O)NCC(c3ccco3)N(C)C)cc2)cc1 (stereo not drawn),2,1,6,1,5,13
NNC(=O)c1oc2nc(-c3ccccc3)cc(-c3ccccc3)c2c1N,16,7,5,6,5,6
COc1ccc2nc(SCC(=O)NCc3ccc(OC)c(OC)c3)[nH]c2c1,-5,-1,1,-13,7,10
CC(CC(=O)N1CCN(S(=O)(=O)c2ccc([N+](=O)[O-])cc2)CC1)c1ccccc1 (stereo not drawn),6,·,7,-8,18,0
O=C(O)c1cccc(O)c1O,4,-6,-4,2,-2,1
COc1ccccc1C1CC(=O)Oc2c(C(C)C)ccc(C)c21 (stereo not drawn),6,·,·,6,3,6
NNC(=S)NC1CCCCCCCCCCC1,-3,-3,0,6,55*,8
Cc1ccc(CCNS(=O)(=O)c2cc3c(cc2C)NC(=O)CO3)cc1,-3,2,-1,-7,24*,9
CC(=O)Nc1ccc(NCC(=O)c2ccccc2)cc1,4,-4,6,0,6,5
COc1cccc(-c2nc(CS(=O)CC(=O)NC3CCCCC3)c(C)o2)c1 (stereo not drawn),3,-2,3,6,2,-5
O=C(OCc1c(Cl)cccc1Cl)c1ccncc1,4,1,-6,-5,5,27*
O=C(Nn1nnnc1Nc1ccccc1)C12CC3CC(CC(C3)C1)C2,3,-2,-1,4,27*,5
O=C(c1ccc2c(=O)n(Cc3ccccc3)c(=S)[nH]c2c1)N1CCOCC1,7,0,1,19,11,8
